Data on 20 compounds can be found in PubChem BioAssay (NCI).

About 79,000 compounds went through this panel and 15% of them were active in at least one assay; those are over-represented in the sample as a whole. A number with no mark means an inactive call. Active and inactive are the calls of the source. Cut-off read from the data, not from the text of the source: active = growth inhibition above about 70%; inactive = the rest.

Test [1] is described as follows: NCI Yeast Anticancer Drug Screen. Data for the rad50 strain (AID 155).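 Note: 0% = growth of vehicle-only cultures of the same strain.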 The settings on record: S. cerevisiae rad50 strain growth inhibition; at 50.0 µM; stronger effect = higher value. In a few lines: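 Compounds were tested on a yeast strain with an engineered DNA damage repair alteration; the reported value is growth inhibition normalised to vehicle treatment.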
Test [2] is described as follows: NCI Yeast Anticancer Drug Screen. Data for the mec2-1 strain (AID 157). The note with it: S. cerevisiae mec2-1 strain, at 50.0 µM, stronger effect = higher value. In outline: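 Readout is yeast growth inhibition, normalised to vehicle-treated controls, in the mec2-1 strain exposed to compound.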
A short description of test [3]: NCI Yeast Anticancer Drug Screen. Data for the sgs1 mgt1 strain (AID 161).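 Note: 0% = growth of cultures given vehicle only.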 The settings on record: S. cerevisiae sgs1 mgt1 strain, at 50.0 µM, stronger effect = higher value. In a few lines:
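This yeast growth screen uses a strain with defined DNA-repair lesions; compound-treated growth is compared with vehicle-treated growth.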

A short description of test [4]: NCI Yeast Anticancer Drug Screen. Data for the cln2 rad14 strain (AID 165).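 Note: 0% = growth equal to vehicle treated cultures.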 The settings on record: S. cerevisiae cln2 rad14 strain, at 50.0 µM, stronger effect = higher value. In outline: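 Relative to vehicle controls, growth inhibition of compound-treated cln2 rad14 yeast was recorded.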
Test [5] in a line: NCI Yeast Anticancer Drug Screen. Data for the bub3 strain (AID 167). The note with it: S. cerevisiae bub3 mutant strain, at 50.0 µM, stronger effect = higher value. In a few lines:
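Growth of a checkpoint-deficient yeast mutant is measured after compound exposure. Values represent inhibition relative to vehicle.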

Test [6] is described as follows: NCI Yeast Anticancer Drug Screen. Data for the mlh1 rad18 strain (AID 175). The note with it: S. cerevisiae mlh1 rad18 strain growth inhibition; at 50.0 µM; stronger effect = higher value. In a few lines:
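Test agents were incubated with a yeast strain of defined genotype (DNA damage repair defect). Inhibition of growth was derived by comparison with vehicle-exposed cultures.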

In the case of `CC1C(C)(C)P(=O)(Oc2cccc3cccnc23)C1(C)C` (stereo not given), the growth inhibition in test [1] was 83.3% (active); in test [2], 64.7%; in test [3] it was 84.5% (active); in test [4], 64.6%; in test [5], 99% (active); in test [6], 57.2%.
Consider `CN(C)C1OCCO1`, for which the growth inhibition is -8.45% in test [1]; -36.1% in test [2]; -11% in test [3]; 1.4% in test [4]; -7.05% in test [5]; -3.35% in test [6].
Consider `CNP(=S)(Oc1cc(Cl)c(Cl)cc1Cl)N1CCN(c2ccc(Cl)cc2)CC1` (stereo not given), for which the growth inhibition in test [1] is -0.5%; in test [2] it was 2%; in test [3], 4.35%; in test [4] it was -0.9%; in test [5], -2.9%; in test [6], 16.4%.
As to `COc1cc2c(cc1O)-c1c(OC)c(O)cc3c1C(C2)N(C)CC3` (stereo not given), the growth inhibition in test [1] was -20.6%; in test [2], -22.4%; in test [3] it was -22.6%; in test [4], -16.4%; in test [5], -24.4%; in test [6] it was -46.9%.
For `O=C1NC(=O)C(O)(Cc2ccccn2)C(=O)N1`, the growth inhibition in test [1] was 9.9%; in test [2], 6.45%; in test [3], 13.5%; in test [4], 13.2%; in test [5], -21.1%; in test [6] it was -6.65%.
Consider `C1C[N-]CC[N-]1.C1C[N-]CC[N-]1.[Zn]`, for which the growth inhibition in test [1] is 98.7% (active); in test [2], 99.5% (active); in test [3], 99.5% (active); in test [4], 98.8% (active); in test [5] it was 99.4% (active); in test [6], 99.3% (active).
In the case of `Nc1ccc(CCC(=O)Nc2ccc(S(=O)(=O)F)cc2)c(Cl)c1`, the growth inhibition is 82.9% (active) in test [1]; 84% (active) in test [2]; 85.3% (active) in test [3]; 92% (active) in test [4]; 92% (active) in test [5]; 96.5% (active) in test [6].
In the case of `[I][Ni][I].c1ccc([PH+](c2ccccc2)c2ccccc2)cc1.c1ccc([PH+](c2ccccc2)c2ccccc2)cc1`, the growth inhibition in test [1] was 21%; in test [2] it was 38.4%; in test [3], 64%; in test [4], 17.6%; in test [5], 5.7%; in test [6], 48.7%.
As for `CP(=S)(c1ccccc1)P(C)(=S)c1ccccc1` (stereo not given), the growth inhibition in test [1] was -15.4%; in test [2], -19.4%; in test [3], -17.9%; in test [4] it was 5.05%; in test [5] it was -21.2%; in test [6], -31%.
`O=C(CCC1C(=O)NC(=S)NC1=O)c1ccc2ccccc2c1`: the growth inhibition was 14.7% in test [1]; 17.8% in test [2]; -12.2% in test [3]; 5.3% in test [4]; -7.95% in test [5]; -8.15% in test [6].
Take `COC(=O)C1=C(C)NC(C)=C2C(=O)Oc3ccccc3C12` (stereo not given): the growth inhibition in test [1] is 4.75%; in test [2], -9.65%; in test [3], -7.5%; in test [4], 6.6%; in test [5], -6.8%; in test [6], 1.4%.
Regarding `O=C1Cc2ccccc2C(=O)N1CCN1CCOCC1`, the growth inhibition in test [1] was 4.05%; in test [2] it was -14.2%; in test [3], -3.95%; in test [4], 1.55%; in test [5], -1.5%; in test [6] it was 1.55%.
With `O=NNc1cc(=O)[nH]c(=O)[nH]1`, the growth inhibition in test [1] was 5.4%; in test [2] it was -4.5%; in test [3] it was -3.85%; in test [4] it was -39.2%; in test [5] it was -7.6%; in test [6] it was -6.5%.
Consider `Nc1ccc(CCc2ccc(S(=O)(=O)F)cc2)cc1`, for which the growth inhibition in test [1] is 94.8% (active); in test [2], 95.9% (active); in test [3], 98.3% (active); in test [4], 92.8% (active); in test [5], 92.7% (active); in test [6], 92.6% (active).
As to `N.N.N.N.N.NC(=O)[O-].[Co+3].[I-]`, the growth inhibition is -14.1% in test [1]; 3.9% in test [2]; -13.1% in test [3]; 25.7% in test [4]; -7.75% in test [5]; -15.7% in test [6].
Turning to `O=P(N1CCNCC1)(N1CCNCC1)N1CCNCC1`, the growth inhibition in test [1] is -20.1%; in test [2], -11.8%; in test [3] it was -1.35%; in test [4], -42.5%; in test [5] it was 5.45%; in test [6], -20.2%.
With `COc1cc(C=Nc2ccc(C(=O)O)c(O)c2)ccc1N(CCCl)CCCl`, the growth inhibition in test [1] was 60.8%; in test [2], 15.1%; in test [3] it was 65.2%; in test [4], 41%; in test [5], -3.95%; in test [6] it was 48.8%.
`C1C[OH+]CC[OH+]CC[OH+]CC[OH+]CC[OH+]1.[Cl-].[V]`: the growth inhibition in test [1] is -13.2%; in test [2] it was -6.25%; in test [3], -1.95%; in test [4] it was -10.8%; in test [5], -12%; in test [6] it was -1%.
As for `O=C(O)c1ccc(=O)[nH]c1`, the growth inhibition in test [1] was 25.6%; in test [2], 7.85%; in test [3] it was 10.2%; in test [4], -22.1%; in test [5], 13.9%; in test [6], 19.6%.
Take `O=C1C(Br)=C(N2CC2)C(=O)C(Br)=C1N1CC1`: the growth inhibition in test [1] is 96% (active); in test [2], 88% (active); in test [3] it was 90.5% (active); in test [4], 79.2% (active); in test [5], 39%; in test [6], 97% (active).
